# Experimental data from PubChem BioAssay AID1745850 (National Center for Advancing Translational Sciences (NCATS), 2022).
# Screen size: about 2,100 compounds; about 260 (12%) were called active. About 58% were inconclusive and are not listed. The call rests on the fitted dose curve; in most records, active means well fitted cell-killing curve with a large enough effect; inconclusive means small, poorly fitted or top-dose-only effect, or effect the other way; inactive means flat fitted curve, though single readings scatter. The list shows a part of the results. Where a call stands in place of a potency, no number is given.
# Assay: Viability Counterscreen for Confirmatory qHTS for Inhibitors of ATXN expression; further: nearly all actives have a fitted effect of over 50% in size
# Details: HEK-293 ATXN2-luc cells viability, CellTiter-Fluor, 24 h
# Text: PI: Daniel Scoles Ph.D. University of Utah School of Medicine, Salt Lake City, Utah MLPCN Grant: NS073009 Spinocerebellar ataxia type 2 (SCA2) is a multisystem neurodegenerative disease caused by a dominantly acting mutation leading to expansion of a polyQ domain in the ataxin-2 protein (ATXN2). SCA2 patients develop progressive ataxia and later lose function in other neuronal systems. Prominent parkinsonian signs develop in some patients. Like many neurodegenerative disorders, no symptomatic or disease-modifying treatments are known. The primary objective of the proposed research is to identify compounds inhibiting ATXN2 expression and to test them for efficacy in SCA2 mouse models. We have developed a cell-based assay paired with an in vivo mouse model using identical luciferase expression constructs. This approach takes advantage of an ATXN2-luciferase transgene, with the luciferase gene flanked by the upstream and downstream portions of the ATXN2 gene. Here we describe a 5-7 dose quantitative high thoroughput screen (qHTS) for compounds lowering ATXN2 expression. We screened the NIH Molecular Libraries Small Molecule Repository (MLSMR) and NCGC's mechanistically annotated (MIPE) and drug repurposing (NPC) collections of compounds for lowering expression of an ATXN2-luciferase reporter in HEK-293 cells. The assay is a multiplexed cell viability assay to ensure target reduction in the absence of cytotoxicity. Secondary qHTS assays included a CMV-luciferase reporter expressed in HEK-293 cells as well as a biochemical assay using recombinant luciferase to detect inhibitors of the reporter enzyme. Compounds that inhibit ATXN2 expression but is not cytotoxic were selected for confirmatory and secondary screens.
# PROTOCOL TABLE (as described by Inglese J, Shamu CE and Guy RK. 2007) SEQUENCE No. (e.g., 1, 2, 3, etc.); […] (e.g., Cells, Incubation, Reagent, etc.); VALUE; DESCRIPTION. 1; Cells; 4 uL; white, solid bottom, 1536-well Greiner assay plate. 2; Incubation; 2 hr; 37 degree C in 5% humidified CO2. 3; Compounds; 23 nL; Kalypsis pintool (Wako USA) equipped with a 1536-well pin head. 4; Incubation; 24 hr; 37 degree C in 5% humidified CO2. 5; Reagent; 1 uL; Gly-Phe-7-Amino-4-trifluoromethylcoumarin. 6; Incubation; 30 min; 37 degree C in 5% humidified CO2. 7; Detection; Fluorescence; ViewLux plate reader (PerkinElmer). 8; Reagent; 3 uL; SteadyGlo luciferase solution (Promega). 9; Incubation; 5 min; room temperature. 10; Detection; Luminescence; ViewLux plate reader (PerkinElmer). NOTES (numbers refer to Sequence numbers above) 1. S2 cells expressing ATXN2-luciferase reporter were suspended in phenol-red free DMEM and dispensed in assay plates using a Multidrop Combi dispenser (Thermo Fisher Scientific). Wells containing medium only were plated on each plate, and values were used to normalize (100% inhibition) in the luciferase and CellTiter-Fluor assays. 2. Assay plates were incubated. Evaporation was prevented by covering assay plates with metal lids containing holes to allow gas diffusion. 3. Compounds were added in a dose response manner with the final concentrations of 57, 11.4, 2.28, 0.46, 0.091, 0.018, 0.0037 uM. Vehicle-only plates, with DMSO being pin-transferred to columns 5-48, were inserted uniformly at the beginning and the end of each library to monitor and record any shifts in assay performance. 5. 125 uM Gly-Phe-7-Amino-4-trifluoromethylcoumarin (MP Biomedicals) working concentration was used at a final concentration of 25 uM. 7. To assess cell viability; the assay plates were read using the ViewLux high-throughput CCD imager (PerkinElmer), wherein single end-point fluorescence measurement was acquired (excitation 405/10; emission 540/25 nm). 8. Detection reagent SteadyGlo Luciferase (Promega) was added to the assay plate. 10. Luminescence is then measured on the ViewLux imager equipped with a clear emission filter using a 2 sec exposure. […]
# Potency means the concentration at half of the fitted maximal effect.
row,Structure (SMILES),Potency
1,CC1(S(=O)(=O)O)CC(=O)c2ccccc2C1=O (stereo not drawn),inactive
2,COc1ccc(Oc2c(Cl)cnn(-c3ccccc3)c2=O)cc1,3.16 µM (active)
3,CCN1CCS/C1=C\C=C\C1=[N+](CC)CCS1,25.1 µM (active)
4,Cc1cccc(OCCn2cc(/C=N/NC(=O)c3ccncc3)c3ccccc32)c1,inactive
5,O=C(c1ccco1)N1CCN(c2ncnc3scc(-c4cccs4)c23)CC1,inactive
6,CC(C)(C)c1ccc(OCCn2nc(C(=O)O)c3ccccc3c2=O)cc1,inactive
7,CCOc1ccc(S(=O)(=O)NCCC(=O)N2CC=C(c3ccccc3)CC2)cc1,inactive
8,O=C(Cc1ccccc1)N/N=C/c1cc(Br)cc(Br)c1O,inactive
9,COc1cc(NC(=O)c2cc(-c3ccccc3)nc3c2cnn3C(C)C)cc(OC)c1OC,inactive
10,CN1Cc2c(N3CCOCC3)nc3sc(C(=O)c4ccccc4)c(N)c3c2CC1(C)C,inactive
11,CCCNC(=O)c1ccc2c(=O)c(O)c(-c3ccc(C)cc3)[nH]c2c1,inactive
12,CCCCOc1ccc(NC2=NC3(CCCC3)N=C(N)N2)cc1,inactive
13,O=C(Nc1nccs1)c1cccc(N2C(=O)c3cccc4c([N+](=O)[O-])ccc(c34)C2=O)c1,inactive
14,COc1ccc2c(c1)CC(N1CCN(C)CC1)c1cc(OC)ccc1S2 (stereo not drawn),28.2 µM (active)
15,O=C(Nc1cccnc1)C1Cc2c(-c3ccc4c(c3)OCO4)ccnc2O1 (stereo not drawn),inactive
16,Fc1ccc2[nH]c3c(N4CCSCC4)ncnc3c2c1,25.1 µM (active)
17,O=C(CC1Sc2ccccc2NC1=O)NNc1cccc(Cl)c1Cl (stereo not drawn),inactive
18,O=c1c(Cc2ccccc2)c(O)nc2n1CCS2,inactive
19,CC(=O)Nc1ccc(Nc2c3ccccc3nc3ccccc23)cc1,17.8 µM (active)
20,OC(c1ccccn1)(c1ccccn1)c1ccccn1,inactive
21,OCCN1CCN(C(=S)c2ccc(-c3ccccc3)cc2)CC1,inactive
22,CCCc1nc(NC2CCCCC2)c(C#N)c2c1COC(C)(C)C2,inactive
23,C=CCc1cccc(/C=N/NC(=O)CNc2ccccc2)c1O,inactive
24,CN(C)CCNc1cccc2sc3ccc(O)cc3c(=O)c12,22.4 µM (active)
25,O=C(N/N=C\c1c(O)ccc2ccccc12)c1ccc(Cn2cccn2)o1,inactive
26,O=C(Nc1ccc(N2CCOCC2)c(Cl)c1)c1c(F)c(F)c(F)c(F)c1F,inactive
27,O=C(N/N=C/c1ccc([N+](=O)[O-])s1)c1ccccc1Br,22.4 µM (active)
28,COc1cc(C(=O)N/N=C(\Cc2ncc[nH]2)c2ccccc2)cc(OC)c1OC,inactive
